This is part of a sample that, as a whole, favours compounds with a hit. Of some 79,000 tested, about 15% had one in any assay. Unmarked numbers belong to inactive results. Calls of active or inactive are those of the source. Cut-off read from the data, not from the text of the source: active = growth inhibition above about 70%; inactive = the rest.

The nature of assay [1]: NCI Yeast Anticancer Drug Screen. Data for the rad50 strain (AID 155).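 Note: 0% = growth of vehicle-only cultures of the same strain.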 The note with it: S. cerevisiae rad50 strain growth inhibition, stronger effect = higher value. The procedure, abridged:
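Yeast carrying a defined DNA repair defect were exposed to test compounds, and growth was compared with vehicle-treated controls to give percent inhibition.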

Assay [2] in a line: NCI Yeast Anticancer Drug Screen. Data for the mec2-1 strain (AID 157). The note with it: S. cerevisiae mec2-1 strain, stronger effect = higher value. The essentials:
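Using mec2-1 yeast: add compound, measure growth, express inhibition versus vehicle-treated cultures.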

Assay [3] is described as follows: NCI Yeast Anticancer Drug Screen. Data for the sgs1 mgt1 strain (AID 161).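 Note: 0% = growth of cultures given vehicle only.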 The note with it: S. cerevisiae sgs1 mgt1 strain, stronger effect = higher value. The essentials: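 Percent growth inhibition was derived by comparing compound-exposed mutant yeast with vehicle-exposed cultures. The strain carries alterations in DNA damage repair.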
A short description of assay [4]: NCI Yeast Anticancer Drug Screen. Data for the cln2 rad14 strain (AID 165).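 Note: 0% = growth equal to vehicle treated cultures.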 As to conditions: S. cerevisiae cln2 rad14 strain, stronger effect = higher value. The procedure, abridged:
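Yeast strain cln2 rad14, bearing defects in cell cycle control and DNA repair, serves as the test system; values reflect growth inhibition compared with vehicle.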

A short description of assay [5]: NCI Yeast Anticancer Drug Screen. Data for the bub3 strain (AID 167). The note with it: S. cerevisiae bub3 mutant strain, stronger effect = higher value. The essentials:
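Compounds were applied to a genetically altered yeast strain carrying a cell-cycle control defect. Growth inhibition was scored against vehicle-treated controls.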

Assay [6] can be described thus: NCI Yeast Anticancer Drug Screen. Data for the mlh1 rad18 strain (AID 175). As to conditions: S. cerevisiae mlh1 rad18 strain growth inhibition, stronger effect = higher value. The procedure, abridged: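 Steps: expose repair-defective yeast to compound; measure growth; express inhibition against vehicle-treated controls.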
Setting [7] is: at 5.0 µM (retest, dose inferred, filed as 0.5).
Setting [8] is: at 50.0 µM (retest, dose inferred, filed as 5.0).

As for `O=[N+]([O-])c1ccc2c(c1)[n+]([O-])c1[nH]c3ccccc3c1[n+]2[O-]` (tested in a mixture with another compound), the growth inhibition was 85% (active) in assay [1] (setting [7]); 88% (active) in assay [1] (setting [8]); 93.2% (active) in assay [1] (at 50.0 µM); 55% in assay [2] (setting [7]); 89% (active) in assay [2] (setting [8]); 87.4% (active) in assay [2] (at 50.0 µM). Moreover, the growth inhibition in assay [3] (setting [7]) was 68%; in assay [3] (setting [8]) it was 91% (active); in assay [3] (at 50.0 µM) it was 82.9% (active); in assay [4] (setting [7]), 48%; in assay [4] (setting [8]), 85% (active); in assay [4] (at 50.0 µM), 89.8% (active). For the same molecule, the growth inhibition is 64% in assay [5] (setting [7]); 90% (active) in assay [5] (setting [8]); 81.8% (active) in assay [5] (at 50.0 µM); 78% (active) in assay [6] (setting [7]); 91% (active) in assay [6] (setting [8]); 86.3% (active) in assay [6] (at 50.0 µM).
For `O=S1CCS(=O)C1c1ccccc1` (stereo not given), the growth inhibition in assay [1] (setting [7]) is -1%; in assay [1] (setting [8]) it was 28%; in assay [1] (at 50.0 µM) it was 85.3% (active); in assay [2] (setting [7]) it was -6%; in assay [2] (setting [8]), 26%; in assay [2] (at 50.0 µM) it was 61%. Further, the growth inhibition in assay [3] (setting [7]) is -5%; in assay [3] (setting [8]), 33%; in assay [3] (at 50.0 µM), 54%; in assay [4] (setting [7]), -18%; in assay [4] (setting [8]) it was 8%; in assay [4] (at 50.0 µM), -11.1%. The growth inhibition was -14% in assay [5] (setting [7]); 38% in assay [5] (setting [8]); 67.8% in assay [5] (at 50.0 µM); 2% in assay [6] (setting [7]); 39% in assay [6] (setting [8]); 37.7% in assay [6] (at 50.0 µM).
As to `O=C(N/N=C/c1cc(Br)ccc1O)c1ccccc1`, the growth inhibition in assay [1] (setting [7]) was 59%; in assay [1] (setting [8]), 61%; in assay [1] (at 50.0 µM), -23.9%; in assay [2] (setting [7]), 32%; in assay [2] (setting [8]), 53%; in assay [2] (at 50.0 µM), -18.9%. Moreover, the growth inhibition was 64% in assay [3] (setting [7]); 82% (active) in assay [3] (setting [8]); 5.65% in assay [3] (at 50.0 µM); 21% in assay [4] (setting [7]); 25% in assay [4] (setting [8]); -33.9% in assay [4] (at 50.0 µM). The growth inhibition was 79% (active) in assay [5] (setting [7]); 89% (active) in assay [5] (setting [8]); -12.6% in assay [5] (at 50.0 µM); 92% (active) in assay [6] (setting [7]); 90% (active) in assay [6] (setting [8]); -6.75% in assay [6] (at 50.0 µM).
Take `COc1c(OC)c(C2(O)C(=O)N(C)c3ccccc32)c(OC)c(OC)c1C1(O)C(=O)N(C)c2ccccc21` (stereo not given): the growth inhibition is -1% in assay [1] (setting [7]); 2% in assay [1] (setting [8]); 7.2% in assay [1] (at 50.0 µM); -2% in assay [2] (setting [7]); 12% in assay [2] (setting [8]); 3.9% in assay [2] (at 50.0 µM). Moreover, the growth inhibition was -3% in assay [3] (setting [7]); 1% in assay [3] (setting [8]); -4.9% in assay [3] (at 50.0 µM); -10% in assay [4] (setting [7]); -2% in assay [4] (setting [8]); -0.05% in assay [4] (at 50.0 µM). In addition, the growth inhibition in assay [5] (setting [7]) was -3%; in assay [5] (setting [8]), -2%; in assay [5] (at 50.0 µM), 4.85%; in assay [6] (setting [7]), -1%; in assay [6] (setting [8]), 22%; in assay [6] (at 50.0 µM), 7.15%.
In the case of `CC(=O)OC1CCC2(C)C(CCC3C4=CCC(C5COC(=O)C5)C4(C)CCC32)C1` (stereo not given), the growth inhibition in assay [1] (setting [7]) is -1%; in assay [1] (setting [8]), 79% (active); in assay [1] (at 50.0 µM) it was 77.2% (active); in assay [2] (setting [7]) it was 17%; in assay [2] (setting [8]), 94% (active); in assay [2] (at 50.0 µM), 61.5%. The growth inhibition in assay [3] (setting [7]) is -5%; in assay [3] (setting [8]), 88% (active); in assay [3] (at 50.0 µM), 84.7% (active); in assay [4] (setting [7]) it was -2%; in assay [4] (setting [8]), 89% (active); in assay [4] (at 50.0 µM), 63.1%. Besides, the growth inhibition in assay [5] (setting [7]) was 4%; in assay [5] (setting [8]), 91% (active); in assay [5] (at 50.0 µM), 59.8%; in assay [6] (setting [7]), 11%; in assay [6] (setting [8]), 90% (active); in assay [6] (at 50.0 µM) it was 78.1% (active).
With `Cc1cc(Cc2ccc(Cl)cc2)ccc1O`, the growth inhibition in assay [1] (setting [7]) is 0%; in assay [1] (setting [8]), 99% (active); in assay [1] (at 50.0 µM), 56.4%; in assay [2] (setting [7]) it was -8%; in assay [2] (setting [8]) it was 99% (active); in assay [2] (at 50.0 µM), 46.1%. Moreover, the growth inhibition in assay [3] (setting [7]) was 2%; in assay [3] (setting [8]), 99% (active); in assay [3] (at 50.0 µM), 99.2% (active); in assay [4] (setting [7]) it was -13%; in assay [4] (setting [8]), 99% (active); in assay [4] (at 50.0 µM) it was 51.9%. Also, the growth inhibition in assay [5] (setting [7]) is -19%; in assay [5] (setting [8]), 99% (active); in assay [5] (at 50.0 µM), 56.4%; in assay [6] (setting [7]), 6%; in assay [6] (setting [8]), 99% (active); in assay [6] (at 50.0 µM), 47.9%.
Turning to `Clc1ccc(C(c2ccc(Cl)cc2)c2cncnc2)cc1`, the growth inhibition is 18% in assay [1] (setting [7]); 96% (active) in assay [1] (setting [8]); 89.8% (active) in assay [1] (at 50.0 µM); 6% in assay [2] (setting [7]); 99% (active) in assay [2] (setting [8]); 90% (active) in assay [2] (at 50.0 µM). Further, the growth inhibition in assay [3] (setting [7]) was 15%; in assay [3] (setting [8]), 95% (active); in assay [3] (at 50.0 µM) it was 89.4% (active); in assay [4] (setting [7]) it was 10%; in assay [4] (setting [8]), 98% (active); in assay [4] (at 50.0 µM), 89.2% (active). The growth inhibition in assay [5] (setting [7]) is 40%; in assay [5] (setting [8]), 97% (active); in assay [5] (at 50.0 µM), 84.2% (active); in assay [6] (setting [7]), 13%; in assay [6] (setting [8]) it was 97% (active); in assay [6] (at 50.0 µM) it was 86.8% (active).
Turning to `CS(=O)(=O)Nc1ccc(Nc2c3ccccc3nc3ccccc23)cc1`, the growth inhibition in assay [1] (setting [7]) is 13%; in assay [1] (setting [8]) it was 25%; in assay [1] (at 50.0 µM) it was 91.8% (active); in assay [2] (setting [7]) it was -7%; in assay [2] (setting [8]) it was -11%; in assay [2] (at 50.0 µM) it was 25.6%. For the same molecule, the growth inhibition was 6% in assay [3] (setting [7]); 20% in assay [3] (setting [8]); 14.3% in assay [3] (at 50.0 µM); -14% in assay [4] (setting [7]); -3% in assay [4] (setting [8]); 18.9% in assay [4] (at 50.0 µM). Further, the growth inhibition was 10% in assay [5] (setting [7]); -2% in assay [5] (setting [8]); 37.9% in assay [5] (at 50.0 µM); 1% in assay [6] (setting [7]); 13% in assay [6] (setting [8]); 35.1% in assay [6] (at 50.0 µM).
On to `F[Si](c1ccccc1)(c1ccccc1)c1ccccc1`, for which the growth inhibition was -3% in assay [1] (setting [7]); 75% (active) in assay [1] (setting [8]); 62% in assay [1] (at 50.0 µM); 3% in assay [2] (setting [7]); 87% (active) in assay [2] (setting [8]); 25.3% in assay [2] (at 50.0 µM). Also, the growth inhibition is 8% in assay [3] (setting [7]); 79% (active) in assay [3] (setting [8]); 32.1% in assay [3] (at 50.0 µM); 0% in assay [4] (setting [7]); 82% (active) in assay [4] (setting [8]); 41.6% in assay [4] (at 50.0 µM). In addition, the growth inhibition in assay [5] (setting [7]) is -5%; in assay [5] (setting [8]) it was 98% (active); in assay [5] (at 50.0 µM) it was 45.6%; in assay [6] (setting [7]) it was 10%; in assay [6] (setting [8]), 94% (active); in assay [6] (at 50.0 µM), 79.5% (active).
Regarding `FC(F)(F)c1[nH]nc(-c2cccs2)c1N=NN1CCOCC1`, the growth inhibition is 98% (active) in assay [1] (setting [7]); 98% (active) in assay [1] (setting [8]); 98% (active) in assay [1] (at 50.0 µM); 100% (active) in assay [2] (setting [7]); 99% (active) in assay [2] (setting [8]); 99.2% (active) in assay [2] (at 50.0 µM). The growth inhibition in assay [3] (setting [7]) was 100% (active); in assay [3] (setting [8]) it was 99% (active); in assay [3] (at 50.0 µM) it was 97.2% (active); in assay [4] (setting [7]), 99% (active); in assay [4] (setting [8]), 99% (active); in assay [4] (at 50.0 µM) it was 98.6% (active). The growth inhibition in assay [5] (setting [7]) is 100% (active); in assay [5] (setting [8]), 99% (active); in assay [5] (at 50.0 µM) it was 98.6% (active); in assay [6] (setting [7]), 100% (active); in assay [6] (setting [8]), 99% (active); in assay [6] (at 50.0 µM), 98% (active).

The record behind these values is PubChem BioAssay (NCI).
